Bioassay records: PubChem, National Center for Advancing Translational Sciences (NCATS)
TCR act: activates T cell receptor signaling; AID 504894; Potency, µM (highest dose often 9.22 µM), for the others: at the top dose activation of IL-2 secretion, hits mostly activators; primary human leukocytes, anti-CD3, IL-2 HTRF, 48 h; 330,000 tested, under 10 active; also: % of control where 0% means no effect
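48 hr co-incubation of compounds, a-CD3 beads and primary human leukocytes; IL-2 quantified homogeneously by HTRF with anti-IL-2 K and d2 conjugates.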
Nrf2 ARE act: activators of Nrf2 (ARE) signaling. AREc32 ARE-luciferase reporter (MCF7-derived line), luminescence, 24 h. Potency, µM (titrated, usually from 46.1 µM), without a hit: at the top dose activation, hits mostly activators. actives 0.31% (n = 410,000). AID 624171; also: potency is read from the fitted curve at half-maximal effect; % of control where 0% means no effect; nearly all actives have a fitted effect of over 65% in size
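Quantitative high-throughput format: AREc32 reporter cells, 1000 per well, received compound by pin transfer and were incubated 24 hr at 37 deg C, 5% CO2, before Steady-Glo luminescence detection.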
A549 viability: A549 cytotoxicity, counter-screen for Nrf2 inhibitors. A549 ARE-Fluc cells, CellTiter-Fluor viability, 18-24 h. Potency, µM (top dose mostly 46 µM), for the others: at the top dose activity change, negative = cytotoxicity, usual class: inhibitors. actives 0.16% (n = 390,000); also: potency is read from the fitted curve at half-maximal effect; % is scaled to controls: 0 for no effect and ±100 for the full control effect
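A549 ARE_Fluc cells in 5% FBS OPTI-MEM were exposed to compounds in concentration-response for 18-24 h at 37 deg C. Viability was read by CellTiter-Fluor fluorescence (Ex 405/Em 525) after 30 min, before the luciferase read.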
Nrf2 block: Nrf2 pathway inhibition. A549 ARE-Fluc reporter, luciferase luminescence, 18-24 h. Potency, µM (titrated, usually from 46 µM), inactives show at the top dose activity change, negative = inhibition, hits mostly inhibitors. actives 2.1% (n = 360,000); also: potency is read from the fitted curve at half-maximal effect; % is scaled to controls: 0 for no effect and ±100 for the full control effect; nearly all actives have a fitted effect of over 60% in size
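Nrf2 activity is the BugLite luminescence, read 15 min after reagent at room temperature, following CellTiter-Fluor cytotoxicity readout (30 min, 37C). Compound titrations were applied for 18-24 h to 5000 A549 ARE_Fluc cells/well in 5% FBS OPTI-MEM.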
AT treatment: potential ataxia-telangiectasia treatments restoring KAP-1 phosphorylation; F2112 A-T fibroblasts, KAP-1 phosphorylation AlphaLISA; neocarzinostatin DNA damage 30 min before lysis; AID 485349; actives 0.19% (n = 320,000); Potency, µM (top dose mostly 57.5 µM), for inactives: at the highest dose activation, most hits filed as activators; also: potency is read from the fitted curve at half-maximal effect; % of control where 0% means no effect; nearly all actives have a fitted effect of over 45% in size
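hTERT-immortalized A-T patient fibroblasts (F2112), 500 cells/well in OPTI-MEM, 1% FBS, got compounds for 60 min, then NCS for 30 min at 37C. Lysates were then assayed for phospho-KAP-1 by AlphaLISA (anti-pKAP1 donor, anti-KAP1 acceptor beads), 6 hr at 25C.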
CCT chaperon mod: changes cytosolic chaperonin activity | purified chaperonin ATPase assay, HTRF ADP detection, 30 min | AID 651819 | activity change, % (test concentration not listed), hits read low | actives 0.3% (n = 360,000); in the data active = activity change below about -30%; also: % is scaled to controls: 0 for no effect and ±100 for the full control effect
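ATPase activity: ADP formed was measured by HTRF Transcreener (665/615 nm ratio) after 30 min at 37 deg C with 10 uM ATP. Compounds screened at one 76 uM concentration against 40 or 20 nM TRiC in Tris pH 7.4/KCl/MgCl2/DTT buffer.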
* = called active by the depositor; ? = inconclusive; . = not tested or not shown; ! = a repeat was not active; [ ] = dose if it differs, or a comment. Most compounds without a hit are left out; they make up all but 2.6% or so of the library. Unless noted, calls follow the shape of the dose curve; as a rule, active = well fitted curve in the direction sought with a large enough effect; inconclusive = small, poorly fitted or top-dose-only effect, or another doubt; inactive = no such curve, though single readings can be large; an effect the other way counts as inactive or inconclusive.

SMILES	TCR act	Nrf2 ARE act	A549 viability	Nrf2 block	AT treatment	CCT chaperon mod
Cc1csc(NC(=O)c2cccs2)n1	1%	2%	-3%	20%	-3%	1
O=C1C=C(N2CCCCC2)c2ccccc2C1=O	2%	-3%	18µM*	9.2µM*	.	-2
O=S(=O)(O)c1cc(O)c(N=Nc2ccc(O)cc2O)c2ccccc12	0%	5%	21µM*	?	.	0
Cc1cc2c(cc1S(=O)(=O)Nc1ccc(C(C)C)cc1)OCCN2C	.	7%	-1%	13µM*	-1%	.
COc1ccc(NC(=O)/C(Cl)=C(/Cl)S(=O)Cc2ccccc2)cn1 (stereo not given)	0%	-2%	21µM*	-117%	-10%	-4
O=C(CCc1ccccc1)Nc1cccc([N+](=O)[O-])c1	.	?	2%	23%	7%	-3
Cc1oc(=O)c(NC(=O)c2ccccc2)cc1C(=O)c1ccccc1	-2%	?	.	19%	2%	-1
CC(=O)N1CCN(c2ccc(NCc3ccc(F)cc3)cc2)CC1	-5%	3%	-3%	?	14%	0
COc1cc2c(cc1OC)C1=NC(=O)CN1C(SCc1ccccc1C)=N2	-4%	1%	-15%	9.2µM*	2%	-2
COc1cc(OC)cc(C(=O)N[C@H](C(=O)Nc2nc3c(s2)CCCC3)C(C)C)c1	5%[46.1 µM]	8%	-17%	23µM*	-2%	1
CCNc1nc(Sc2ccc(C)cc2)cc(C(F)(F)F)n1	-14%	0%	-1%	0%	32µM*	0
Oc1oc(-c2ccco2)nc1C=Nc1ccccc1	-6%	13µM*	-2%	1%	3%	-7
S=C(NCc1ccccn1)NN=Cc1ccccn1	0%	-1%	?	15µM*	.	2
N#C/C(=C/c1ccc(N2CCOCC2)o1)c1ccc(Br)cc1	-1%	11µM*	-19%	7%	?	-8
Cc1ccc(-n2nc(CO)c(C(=O)NCCCCc3ccccc3)n2)cc1	.	0%	4%	3%	.	.
CCOC(=O)c1ccccc1NC(=O)CN1CCCN(Cc2cccc(Cl)c2)S1(=O)=O	.	1%	-7%	-26%	.	.
COc1ccccc1C1CC(=O)Nc2cc3c(cc21)OCCO3 (stereo not given)	0%	0%	-20%	?	.	-3
CCS(=O)(=O)N1CC(=O)N(c2ccc(Cl)cc2C)C(C)(C(=O)NC2CCCCCC2)C1 (stereo not given)	.	0%	1%	11%	.	.
S=C(Nc1ccccc1Cl)N1CCCCCC1	0%	0%	-10%	3%	-1%	0
COc1[nH]c(/N=C/c2ccco2)c(C#N)c1C#N	.	.	7%	16%	.	.
C/C(=N\Nc1nc2ccccc2nc1C)c1ccccc1O	-5%	6%	-14%	0%	-6%	0
CN(Cc1ccccc1)C(=O)c1cccc(NC(=O)Cc2ccc(NC(=O)C3CCN(C(=O)CCc4ccccc4)CC3)cc2)c1	4%	4%	-17%	16µM*	.	1
COc1ccc(CNC(=O)CC2C[C@H](C(=O)N(C(C)C)C(C)C)[C@@]3(C)c4[nH]c5ccccc5c4CCN3C2=O)cc1OC (stereo not given in full)	4%	7%	0%	19%	-2%	-47*
COCCCNC(=O)CN1C(=O)/C(=C/c2ccccc2)Sc2ccccc21	-1%	8%	3%	3%	40µM*	2
COc1ccc(N2CCN(c3c4c(nc5nncn35)CCC4)CC2)cc1	.	0%	2%	21µM*	.	.
SMILES	TCR act	Nrf2 ARE act	A549 viability	Nrf2 block	AT treatment	CCT chaperon mod
Cc1ccc(-c2nnc3c4ccccc4c(-c4ccccc4)nn23)cc1	.	3%	6%	11%	.	.
COCC(C)n1c(SCc2ccc(OC)c(F)c2)nc2ccccc2c1=O (stereo not given)	2%	0%	5%	23µM*	8%	1
Fc1ccccc1-n1c(-c2ccc3ccccc3n2)n[nH]c1=S	6%	6%	-1%	13%	-2%	-1
N#C/C(=C\c1cc2c(cc1Br)OCO2)c1ccc(C(=O)O)cc1	8%	0%	-4%	-14%	-13%	3
O=c1cc(-c2cccc(Br)c2)oc2cccc(O)c12	3%	2µM*	-1%	23%	3%	-5
Cc1noc(C)c1-c1ccc2ncnc(NCc3ccccc3C(F)(F)F)c2c1	.	.	5%	?	.	.
NC(=O)c1ccc2nc(NC(=O)c3ccc(N)cc3)sc2c1	8%	0%	-7%	?	35µM*	-3
CN(C(=O)c1cccc(C(=O)N(C)c2ccccc2)c1)c1ccccc1	-1%	2%	-19%	-43%	-3%	0
O=C(c1ccc(Br)cc1)N(Cc1ccco1)C1CCS(=O)(=O)C1 (stereo not given)	-3%	-1%	0%	?	10%	-1
c1ccc2[nH]c3cc4ncnc4cc3nc2c1	4%[46.1 µM]	0%	?	5.8µM*	-3%	-3
CCCC(=O)NC(=S)Nc1cccc(Cl)c1N1CCCCC1	6%	5%	?	.	28µM*	-2
COc1cc2c(=O)n(CCC(=O)NCC3CCCO3)c(=O)n(CC(=O)Nc3ccc(C)cc3C)c2cc1OC (stereo not given)	-3%	0%	-5%	?	-2%	1
COc1ccccc1NC(=O)c1ccc(S(=O)(=O)N2CCC(C)CC2)cc1	-14%	-1%	0%	8.2µM*	0%	3
O=[N+]([O-])c1ccc(N/N=C2\CC3CC=CC23)c([N+](=O)[O-])c1 (stereo not given)	-108%	4%	?	23µM*	-37%	-4
COc1ccc2c(=O)cc(-c3ccncc3)oc2c1OC	-2%	5%	-20%	16µM*	.	-3
CCn1c(=O)cc(SCC(=O)NCc2cccc(Cl)c2)c2ccccc21	.	5%	-1%	-19%[9.27 µM]	.	.
CCN(CC)S(=O)(=O)c1cc(-c2nnc(-c3ccc(Br)cc3)o2)ccc1Cl	-2%	-1%	-22%	21µM*	-6%	0
CCOC(=O)c1ccc(Nc2ncnc3c2cnn3-c2cccc(Cl)c2)cc1	.	1%	5%	.	.	.
Cc1ccc(C)c(S(=O)(=O)NCc2ccc(C(=O)N3CCC(Cc4ccccc4)CC3)cc2)c1	.	2%	-11%[1.84 µM]	16µM*	-1%	-1
